# D3 antag – D3 dopamine receptor (human) antagonism | P35462 | D3R cells, DiscoveRx beta-arrestin luminescence, antagonist mode; hits give low values | max response, negative = inhibition, % | 360,000 tested, 2.5% active | AID 652054; in the data active = max response below about -50%; inconclusive = no clear call, values can overlap the other calls; note: % is set by controls: 0 for no effect and ±100 for the full control effect
#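 Cells plated overnight at 1500 cells/well, then exposed to library compounds with dopamine controls for 90 minutes at 37 degrees C. DiscoveRx reagent added for 30–60 minutes at room temperature; luminescence read, quantitative HTS format.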
# ClpP mod – qHTS Assay for Activators of ClpP; AID 651965, 2013; 340,000 tested, 1.9% active; Potency, µM (series often up to 57.5 µM), inactives show at the top dose activity change, negative = active; ATP-dependent Clp protease proteolytic subunit (Bacillus subtilis (strain 168)), P80244; purified B. subtilis ClpP, FRET peptide cleavage, 20 min; active = well fitted falling curve with a large enough effect; inconclusive = small, poorly fitted or top-dose-only effect; inactive = no such curve, though single readings can be large or run the other way; note: potency is the fitted concentration of half-maximal effect; the source files actives as falling curves though it sought activators and does not explain the sign; nearly all actives have a fitted effect of over 65% in size
#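 Purified B. subtilis ClpP, 10 microg/mL final in Tris/HCl pH8 with KCl, BSA, glycerol and Tween-20, cleaved an Abz/nitrotyrosine-quenched decapeptide. Fluorescence (ex 320, em 430) was read at 0 and 20 min at room temperature. Delta was normalized to 5.8 microM ADEP and DMSO/no-enzyme controls.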
# DT40 TDP1 no CPT – qHTS for Inhibitors of human tyrosyl-DNA phosphodiesterase 1 (TDP1): qHTS in cells in absence of CPT; DT40 Tdp1-/- hTDP1 cells, no CPT, ATP luminescence, 48 h; 420,000 tested, 15% active; Potency, µM (top dose mostly 46.2 µM), without a hit: at the highest dose activity change, negative = growth inhibition, hits mostly inhibitors; note: potency is the fitted concentration of half-maximal effect; % is set by controls: 0 for no effect and ±100 for the full control effect; nearly all actives have a fitted effect of over 55% in size
#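 No-CPT arm: Tdp1-/-;hTDP1 DT40 cells (400/well) plus compounds, incubated ≥48 hr at 37 °C. Readout CellTiter-Glo luminescence.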
# DT40 TDP1 CPT – DT40-hTDP1 cell growth loss with CPT | chicken DT40 Tdp1-/-;hTDP1 cells + 20 nM CPT, ATP luminescence, 48 h | Potency, µM (highest dose often 46.2 µM), for the others: top-dose activity change, negative = growth inhibition, actives largely listed as inhibitors | 420,000 tested, 12% active | AID 686979; note: potency is the fitted concentration of half-maximal effect; % is set by controls: 0 for no effect and ±100 for the full control effect; nearly all actives have a fitted effect of over 55% in size
#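 Chicken DT40 Tdp1-/- cells complemented with human TDP1, 400 cells/well, exposed to compounds plus 20 nM camptothecin for at least 48 h at 37 C; viability read as ATP content by CellTiter-Glo luminescence.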
# DRD3 agonist – D3 dopamine receptor (human) agonism | AID 652048 | 410,000 tested, 0.58% active | P35462 | max activation, % | D3R DiscoveRx beta-arrestin cells, luminescence, 90 min; in the data active = max activation above about 30%; note: 0% is about no effect
#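 Agonist mode: compounds and dopamine controls were applied to plated cells for 90 min at 37 degrees C after an overnight attachment at 1500 cells/well. Luminescent read-out followed 30 - 60 minutes at room temperature with DiscoveRx detection reagent.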
# IL-1B inflam inh – blocks inflammasome-driven IL-1 beta release | 360,000 tested, 4.7% active | THP-1 LPS/ATP IL-1B secretion, AlphaLISA, 16 h; hits give low values | activity change, % at 57.5 µM | AID 743279; in the data active = activity change below about -50%; inconclusive = mostly about -30% to -49%; note: % is set by controls: 0 for no effect and ±100 for the full control effect
#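 THP-1 cells pretreated 1 hr with compounds (up to 57.5 uM final), then stimulated with LPS (250 ng/mL final) plus ATP (1.25 mM final); secreted IL-1B measured by AlphaLISA after 16 hr, decreased signal indicating inhibition.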
# * hit, by the source's call; i = inactive; u = inconclusive; x = no result given; [ ] = remark or other dose. Hits are enriched below; roughly 21% of the tested compounds scored in any of these assays. Unless noted, calls come from the whole dose curve; as a rule, active = well fitted inhibition curve with a large enough effect; inconclusive = small, poorly fitted or top-dose-only effect; inactive = flat fitted curve, though single readings scatter.
SMILES,D3 antag,ClpP mod,DT40 TDP1 no CPT,DT40 TDP1 CPT,DRD3 agonist,IL-1B inflam inh
O=C(C1CCC1)N1CCc2cc(S(=O)(=O)Nc3ccc4c(c3)OCCO4)ccc21,-0.3,-0.2%,7.31µM*,11.6µM*,1.2,u
COc1ccc(OC)c(NC(=O)CCNS(=O)(=O)c2cc(Br)cnc2N)c1,-12.6,-5.0%,4.5%,-11.4%,3.4,-7.0
COc1cc(-c2oc3ccc(C)cc3c(=O)c2O)cc(OC)c1OC,x,-12.5%,u,5.8µM*,5.5,x
O=C(Nc1ccc(NC(=O)c2cc3ccccc3o2)cc1)c1ccccc1,x,-4.8%,-24.9%,-26.8%,-7.7,x
Cc1ccc(Sc2cc(C(=O)NCCN(C)C)c3ccccc3n2)cc1,3.8,1.3%,u,u,-12.7,-29.1
Cc1cc2nc(NC(=O)C3(C)CCN3C(=O)C(C)C)[nH]c2cc1C (stereo not drawn),-17.7,0.5%,-29.1%,-15.5%,65.9*,5.6
CCOc1ccc(CCN2C(=S)N([C@@H](CC(C)C)CN3CCCC3CN3C(=S)NC[C@@H]3Cc3ccccc3)C[C@@H]2CC(C)C)cc1 (stereo partly drawn),u,-1.3%,16.4µM*,u,-12.6,78.5
C/C(=N\NC(=S)NC(C)C)c1ccccc1,-3.2,-0.8%,u,u,-0.9,-6.5
Cc1cc(C)c(OCCOCCN(C)C)c(Br)c1,-4.3,2.0%,u,-0.6%,-7.2,0.0
S=c1[nH]nc(-c2cc(-c3ccccc3)n[nH]2)n1/N=C/c1ccc(Cl)cc1,-55.0*,x,-24.1%,-23.3%,-17.5,105.5
COc1ccccc1OC(C)C(=O)Nc1cccc(-c2nc3ccccc3s2)c1 (stereo not drawn),x,-17.6%,11.6µM*,20.6µM*,2.6,x
O=C(N/N=C1\CCc2ccccc21)c1ccccc1O,3.0,0.4%,23.1µM*,-23.5%,-11.2,i
O=C(Nc1ccc(-c2nc3ccccc3o2)cc1)c1ccc(N2CCOCC2)c([N+](=O)[O-])c1,16.8,-8.3%,4.61µM*,7.31µM*,9.1,-16.2
CCN(CC)c1nc2cc(C)ccc2cc1/C=C(\C#N)C(N)=O,16.3,x,u,u,2.6,-57.6*
O=c1c2ccccc2nc(/C=C/c2ccc([N+](=O)[O-])o2)n1CCCO,-6.9,1.0%,1.16µM*,0.581µM*,-1.6,-110.6*
CCn1c(=O)c(C(=O)NNC(=O)c2cccc(Cl)c2)c(O)c2ccccc21,25.3,x,u,23.1µM*,4.5,11.0
COc1cc(C(=O)Nc2cccc(-c3nc4cc(C)ccc4o3)c2)cc(OC)c1OC,8.3,113.2%,u,23.1µM*,-5.4,-5.1
CC1CCN(C(=O)c2ccc3c(c2NCCO)C(=O)c2ccccc2C3=O)CC1,u,3.2%,18.4µM*,23.1µM*,-6.1,-22.9
CCCCN(C)CC(O)Cn1cc(/C=C/C(=O)c2cccs2)c2ccccc21 (stereo not drawn),-24.2,-1.3%,u,18.4µM*,-12.5,-56.2*
COc1cccc(/C=N/Nc2cc(N3CCOCC3)ncn2)c1O,u,x,6.51µM*,5.8µM*,-10.2,-89.9*
Cc1nn(-c2cc(C)c3ccccc3n2)c2c1C1C(C2)C1(C)C (stereo not drawn),-14.6,-29.2%,u,18.4µM*,-11.3,26.2
CCOc1ccc(CCN2C(=S)N([C@@H](CC(C)C)CN3CCC[C@@H]3CN3C(=S)NC[C@@H]3CC(C)C)C[C@@H]2Cc2ccc(O)cc2)cc1,-28.5,0.4%,11.6µM*,9.2µM*,-10.2,x
COc1cccc(CN2CCN(Cc3cc4ccccc4[nH]3)CC2CCO)c1 (stereo not drawn),-7.0,-17.4%,u,u,-9.7,-10.8
COc1ccc(NC(=O)c2ccc3c(c2)c(C)c(C)n3Cc2ccc(F)cc2)c(OC)c1,x,22.4µM*,20.6µM*,18.4µM*,-0.1,x
CC(C)NC(=O)CCCN1C(=O)CCn2nc(-c3cccn3C)cc21,x,-3.1%,3.9%,-16.3%,5.5,x
SMILES,D3 antag,ClpP mod,DT40 TDP1 no CPT,DT40 TDP1 CPT,DRD3 agonist,IL-1B inflam inh
O=C(C1CC1)N1CCc2cc(S(=O)(=O)N3CCCc4ccccc43)ccc21,-24.7,1.7%,14.6µM*,u,-5.1,4.5
Cn1nc(C(C)(C)C)cc1NC(=O)C1(C)CCN1C(=O)CCc1ccccc1 (stereo not drawn),0.0,-1.6%,u,u,-7.1,-2.7
CCc1sc(Nc2cccc(Cl)c2)nc1-c1cc2cccc(OC)c2oc1=O,x,-0.3%,16.4µM*,u,28.6,x
CCN(CC)CC#Cc1ccc(C)cc1,-25.5,0.7%,-23.6%,3.7%,-17.0,25.1
Cc1nc2c(=O)n(C)c(=O)[nH]c2n1Cc1ccccc1,-61.5*,28.2µM*,1.8%,-4.8%,-2.5,12.0
CCCCN(CC)CCCNC(=O)C1CCN(c2nc3ccc(CC)cc3s2)CC1,x,-4.7%,13µM*,11.6µM*,-9.9,x
CS(=O)(=O)c1ccc2nc(NC(=O)Nc3ccc(Cl)c(Cl)c3)sc2c1,23.5,-0.8%,9.2µM*,u,55.4*,0.3
COc1ccc(-c2nc(SCC(=O)Nc3cccc(C(C)=O)c3)n[nH]2)cc1,x,1.1%,u,u,-9.5,x
N=C1S/C(=C\c2ccc(-c3cccc(Cl)c3)o2)C(=O)N1c1nccs1,-20.3,0.6%,2.59µM*,3.26µM*,5.6,-14.3
CC(NC(=O)c1ccco1)c1nnc2n1CCN(Cc1ccc(N(C)C)cc1)CC2 (stereo not drawn),x,x,-14.3%,-3.5%,x,x
CCN(CC)CCNC(=O)c1ccc(NS(C)(=O)=O)cc1,x,x,-5.1%,-9.2%,-3.1,x
CC1=C(C(=O)Nc2ccccc2)C(c2ccccc2C)n2ncc(C(=O)Nc3ccccc3)c2N1 (stereo not drawn),x,-13.8%,-74.3%,u,-19.4,x
CC1CN(c2nc3ccccc3cc2-c2ccccc2)CC(C)O1 (stereo not drawn),39.2,x,u,u,6.7,34.2
S=C(Nc1ccc(Cl)cc1)NC1CC2CCCC(C1)N2C1CCCC1 (stereo not drawn),-19.0,-3.3%,u,u,-15.3,-23.3
COc1ccc(NC(=S)NC(=O)C2CCC2)cc1,-23.0,-1.4%,-3.9%,-17.1%,-7.3,u
